A number with no mark means an inactive call. The source made the active and inactive calls.
Target: Dihydroorotate dehydrogenase (quinone), mitochondrial (Plasmodium falciparum (isolate 3D7)) (UniProt Q08210)
Experiment: PfDHODH enzyme inhibitors, primary screen, biochemical, C-terminal His tag, absorbance 600 nm (AID 1175);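 note: recombinant parasite enzyme with a five histidine tag at its C terminus; test concentration not given here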
Details: DCIP absorbance 600 nm, higher = more signal, called active from +8 up or from −8 down

Sequence of Dihydroorotate dehydrogenase (quinone), mitochondrial (Plasmodium falciparum (isolate 3D7)) (Q08210 whole entry, looked up): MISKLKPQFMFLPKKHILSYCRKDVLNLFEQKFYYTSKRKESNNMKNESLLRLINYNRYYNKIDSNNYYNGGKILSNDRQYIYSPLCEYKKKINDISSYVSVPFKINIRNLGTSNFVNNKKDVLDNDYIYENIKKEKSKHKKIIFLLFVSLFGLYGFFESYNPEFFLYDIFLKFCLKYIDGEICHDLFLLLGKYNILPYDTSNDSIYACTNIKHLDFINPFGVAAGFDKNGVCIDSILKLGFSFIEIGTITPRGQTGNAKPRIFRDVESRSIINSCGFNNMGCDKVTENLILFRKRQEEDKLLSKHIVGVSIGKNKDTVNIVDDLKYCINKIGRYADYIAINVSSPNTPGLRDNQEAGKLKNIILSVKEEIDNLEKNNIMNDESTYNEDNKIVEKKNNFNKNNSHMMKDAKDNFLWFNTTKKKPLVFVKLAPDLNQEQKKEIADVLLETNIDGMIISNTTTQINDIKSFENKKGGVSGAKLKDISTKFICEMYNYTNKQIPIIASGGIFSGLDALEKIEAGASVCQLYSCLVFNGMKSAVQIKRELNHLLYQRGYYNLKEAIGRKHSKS

| SMILES | composite z-score |
| --- | --- |
| O=C1NC(=O)C2C1C=CC(C(O)c1cc(C(F)(F)F)cc(C(F)(F)F)c1)N2Nc1ccccn1 (stereo not given) | -1.14 |
| C=C(/C(=C/C[C@H](OC(C)=O)c1ccccc1OCCO)c1cnc2ccccc2c1)C(C)C | -5.2 |
| COC(=O)[C@H](Cc1ccccc1)N1CC2=C[C@@H](C3CC3)n3c(=O)n(C)c(=O)n3[C@H]2[C@@H]1[C@@H](O)Cc1ccccc1 | -0.174 |
| CC(=O)n1cc(C(O)C2C=CC3C(=O)N(c4ccccc4)C(=O)C3N2Nc2ccc([N+](=O)[O-])cc2)c2ccccc21 (stereo not given) | 0.835 |
| CN1C=C(C(=O)OCCS(C)(=O)=O)C(C(=O)OCCS(C)(=O)=O)=CC(c2ccc(CO)cc2)=CC1C1CC1 (stereo not given) | -0.524 |
| COC(=O)[C@]1(CCC(=O)OC(C)(C)C)N=C(c2ccc(OCCCO)cc2)O[C@@H]1c1ccccc1CN=[N+]=[N-] | 0.965 |
| C=CCNC(=O)[C@@H]1[C@H]2C(=O)O[C@H](c3ccccc3)[C@H](c3ccccc3)N2[C@H](c2ccc(OCCO)cc2)[C@@]12C(=O)Nc1ccc(C#CCC(C(=O)OC)C(=O)OC)cc12 | -4.92 |
| COC(=O)C(CC#Cc1ccc2c(c1)[C@]1(C(=O)N2)[C@H](c2ccc(OCCO)cc2)N2[C@H](c3ccccc3)[C@H](c3ccccc3)OC(=O)[C@H]2[C@@H]1C(=O)N1CCc2cc(OC)c(OC)cc2C1)C(=O)OC | -4.19 |
| NC(=O)N1C(=O)C2C(C1=O)C1C=C(c3ccc(CO)cc3)C2C(c2cccs2)N1Cc1cccc(OC(F)(F)F)c1 (stereo not given) | -8.36 (active) |
| C=CCC(OC(C)=O)[C@@H]1[C@@H](N(Cc2ccc(-c3ccccc3)cc2)C(=O)c2cccc3ccccc23)c2cc(OCCCO)ccc2N1C(=O)c1ccc(-c2ccccc2)cc1 (stereo not given in full) | -0.0355 |
| COc1cc(NN2C(C(O)c3ccco3)C=CC3C(=O)N(c4ccccc4)C(=O)C32)cc(OC)c1OC (stereo not given) | -2 |
| CC(C)[Si]1(C(C)C)O[C@@H](c2ccccc2)c2cc(-c3ccc(-c4ccc(Cl)c(Cl)c4)o3)nc(-c3ccccc3)c21 | 1.74 |
| CCOC(=O)C[C@H]1[C@H](OC(=O)c2ccc(C(=O)c3ccccc3)cc2)[C@@H](NC(=O)c2ccc3ccccc3n2)c2cc(OCCCO)ccc2N1C(=O)c1ccccc1 | -0.203 |
| CC(C)C(O)C1C=CC2C(=O)NC(=O)C2N1Nc1ccc(Cl)cc1Cl (stereo not given) | 0.0813 |
| COc1ccc(C#Cc2ccc3c(c2)[C@]2(C(=O)N3)[C@H](C(=O)Nc3nc4ccccc4s3)[C@H]3C(=O)O[C@H](c4ccccc4)[C@H](c4ccccc4)N3[C@@H]2c2ccc(O)cc2)cc1 | -2.08 |
| COC(=O)[C@@]1(Cc2ccccc2)N=C(c2ccc(OCCCO)cc2)O[C@H]1c1ccccc1 | 1.14 |
| [N-]=[N+]=Nc1ccccc1[C@H]1OC(c2ccc(OCCCO)cc2)=N[C@@]1(CCS(=O)(=O)c1ccccc1)C(N)=O | 0.22 |
| O=C1C[C@@](C(=O)NC2CC2)(c2ccc([N+](=O)[O-])cc2)[C@@H](c2ccc(CO)cc2I)N1C1CCCCC1 | -0.716 |

| SMILES | composite z-score |
| --- | --- |
| COc1cc2c(cc1OC)CN(C(=O)[C@H]1[C@@H]3C(=O)O[C@@H](c4ccccc4)[C@@H](c4ccccc4)N3[C@@H](c3ccc(O)cc3)[C@]13C(=O)Nc1ccccc13)CC2 | 0.806 |
| O=C1O[C@H](c2ccccc2)[C@H](c2ccccc2)N2[C@H]1[C@@H](C(=O)N1CCCCCCC1)[C@]1(C(=O)Nc3ccc(C#CC4=CCCCC4)cc31)[C@H]2c1ccc(OCCO)cc1 | -0.585 |
| COC(=O)[C@@]1(CCC(=O)OC(C)(C)C)N=C(c2ccc(OCCCO)cc2)O[C@H]1c1ccccc1N=[N+]=[N-] | 0.414 |
| O=C1C2C=CC(C(O)c3cc(C(F)(F)F)cc(C(F)(F)F)c3)N(n3cnnc3)C2C(=O)N1Cc1ccccc1 (stereo not given) | 0.861 |
| CCCCCN1CC=CC23O[C@@H]4C=CCCOC(=O)C4[C@H]2C(=O)N(CCCCCO)[C@@H]3C1=O (stereo not given in full) | -0.185 |
| COc1ccc([Si](C)(C)[C@@H]2[C@@H](CCO)O[C@]3(C(=O)N(Cc4ccc(N(C=O)c5ccccc5)cc4)c4ccccc43)[C@H]2C)cc1 | -0.493 |
| C=CCOC(=O)[C@H]1[C@@H]2C(=O)O[C@@H](c3ccccc3)[C@@H](c3ccccc3)N2[C@@H](c2ccc(OCCOC(=O)[C@H]3C[C@H]4C(=O)N[C@@H](CCCCNC(C)=O)C(=O)N4[C@H]3c3cccc(OCCO)c3)cc2)[C@]12C(=O)Nc1ccccc12 | 0.592 |
| [N-]=[N+]=NCc1ccccc1C[C@]1(C(N)=O)COC(c2ccc(OCCCO)cc2)=N1 | -0.0854 |
| C=C(CC1([C@@H](NP(=O)(c2ccccc2)c2ccccc2)[C@H]2C[C@@H]2CCCC)CC1)c1ccccc1 | -0.424 |
| CC[C@@H]1C=C(C(=O)O)[C@H](c2ccc(Br)cc2)N1S(=O)(=O)c1ccc(C)cc1 | -0.412 |
| C=C(CCCC)/C(=C/C[C@H](OC(C)=O)c1ccccc1OCCO)c1cc(C(=O)OC)ccc1OC | -2.1 |
| COC(=O)[C@@]1(Cc2ccc(OC)cc2)[C@H]2c3cc(C(=O)N(C)C)n(C)c3C[C@H]2CN1C(=O)c1ccccc1 | -0.342 |
| CN(C)CCCCCCNC(=O)[C@H]1C[C@H]2C(=O)N[C@@H](CCCCN)C(=O)N2[C@H]1c1cccc(OCCO)c1 | -0.692 |
| NC(=O)NCC#Cc1ccc2c(c1)[C@]1(C(=O)N2)[C@H](c2ccccc2OCCO)N2[C@H](c3ccccc3)[C@H](c3ccccc3)OC(=O)[C@H]2[C@@H]1C(=O)Nc1nc2ccccc2s1 | -1.12 |
| CC1CC/C=C\[C@H]2OC34C=CCN(C(C)(C)C)C(=O)[C@H]3N(CCO)C(=O)[C@@H]4C2C(=O)O1 (stereo not given in full) | -0.0848 |
| C=C(COC)/C(=C/C[C@H](OC(C)=O)c1ccc(CO)o1)c1cc(C(=O)OC)ccc1OC | -6.52 |
| CNS(=O)(=O)c1ccc(C)cc1 | -1.05 |

— PubChem BioAssay
